# Measurements published in ChEMBL document CHEMBL1961873, “Compounds: GSK PKIS; Assays: Nanosyn kinase panel” (2012).
# How the values were obtained:
# [1] = target: Death-associated protein kinase 1 (Homo sapiens) (UniProt P53355); conditions: at 1 µM;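 also: each value is a mean inhibition figure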
# [2] = target: T1, Serine/threonine-protein kinase DCLK2 (Homo sapiens) (UniProt Q8N568); conditions: at 0.1 µM
# T1 sequence (whole entry): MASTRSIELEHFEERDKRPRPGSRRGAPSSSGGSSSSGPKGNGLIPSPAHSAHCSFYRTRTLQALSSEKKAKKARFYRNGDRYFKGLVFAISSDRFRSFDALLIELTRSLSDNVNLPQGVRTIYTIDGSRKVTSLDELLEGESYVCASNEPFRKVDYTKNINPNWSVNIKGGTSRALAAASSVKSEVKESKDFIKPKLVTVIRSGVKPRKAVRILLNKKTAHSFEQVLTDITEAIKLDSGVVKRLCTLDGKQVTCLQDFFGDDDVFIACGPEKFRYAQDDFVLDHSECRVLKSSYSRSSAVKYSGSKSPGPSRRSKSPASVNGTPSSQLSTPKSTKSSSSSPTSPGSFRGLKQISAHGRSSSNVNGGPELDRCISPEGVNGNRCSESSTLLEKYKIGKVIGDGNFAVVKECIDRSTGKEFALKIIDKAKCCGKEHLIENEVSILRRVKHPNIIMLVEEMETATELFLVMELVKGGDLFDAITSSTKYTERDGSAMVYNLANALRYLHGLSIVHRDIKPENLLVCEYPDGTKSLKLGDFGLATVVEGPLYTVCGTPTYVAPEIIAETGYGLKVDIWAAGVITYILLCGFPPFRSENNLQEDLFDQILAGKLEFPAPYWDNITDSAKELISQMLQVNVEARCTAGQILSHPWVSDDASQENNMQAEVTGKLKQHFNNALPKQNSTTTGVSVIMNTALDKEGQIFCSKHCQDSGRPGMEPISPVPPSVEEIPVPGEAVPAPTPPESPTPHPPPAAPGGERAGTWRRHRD
# [3] = target: T1, Serine/threonine-protein kinase DCLK2 (Homo sapiens); conditions: at 1 µM
# [4] = target: MAP kinase-activated protein kinase 2 (Homo sapiens) (UniProt P49137); conditions: at 0.1 µM
# [5] = target: MAP kinase-activated protein kinase 2 (Homo sapiens) (UniProt P49137); conditions: at 1 µM
# [6] = target: MAP kinase-activated protein kinase 3 (Homo sapiens) (UniProt Q16644); conditions: at 0.1 µM
# [7] = target: MAP kinase-activated protein kinase 3 (Homo sapiens) (UniProt Q16644); conditions: at 1 µM
# [8] = target: Serine/threonine-protein kinase MARK1 (Homo sapiens) (UniProt Q9P0L2); conditions: at 0.1 µM
# [9] = target: Serine/threonine-protein kinase MARK1 (Homo sapiens) (UniProt Q9P0L2); conditions: at 1 µM
# [10] = target: MAP/microtubule affinity-regulating kinase 3 (Homo sapiens) (UniProt P27448); conditions: at 0.1 µM
# [11] = target: MAP/microtubule affinity-regulating kinase 3 (Homo sapiens) (UniProt P27448); conditions: at 1 µM
# [12] = target: T2, MAP/microtubule affinity-regulating kinase 4 (Homo sapiens) (UniProt Q96L34); conditions: at 0.1 µM
# T2 sequence (whole entry): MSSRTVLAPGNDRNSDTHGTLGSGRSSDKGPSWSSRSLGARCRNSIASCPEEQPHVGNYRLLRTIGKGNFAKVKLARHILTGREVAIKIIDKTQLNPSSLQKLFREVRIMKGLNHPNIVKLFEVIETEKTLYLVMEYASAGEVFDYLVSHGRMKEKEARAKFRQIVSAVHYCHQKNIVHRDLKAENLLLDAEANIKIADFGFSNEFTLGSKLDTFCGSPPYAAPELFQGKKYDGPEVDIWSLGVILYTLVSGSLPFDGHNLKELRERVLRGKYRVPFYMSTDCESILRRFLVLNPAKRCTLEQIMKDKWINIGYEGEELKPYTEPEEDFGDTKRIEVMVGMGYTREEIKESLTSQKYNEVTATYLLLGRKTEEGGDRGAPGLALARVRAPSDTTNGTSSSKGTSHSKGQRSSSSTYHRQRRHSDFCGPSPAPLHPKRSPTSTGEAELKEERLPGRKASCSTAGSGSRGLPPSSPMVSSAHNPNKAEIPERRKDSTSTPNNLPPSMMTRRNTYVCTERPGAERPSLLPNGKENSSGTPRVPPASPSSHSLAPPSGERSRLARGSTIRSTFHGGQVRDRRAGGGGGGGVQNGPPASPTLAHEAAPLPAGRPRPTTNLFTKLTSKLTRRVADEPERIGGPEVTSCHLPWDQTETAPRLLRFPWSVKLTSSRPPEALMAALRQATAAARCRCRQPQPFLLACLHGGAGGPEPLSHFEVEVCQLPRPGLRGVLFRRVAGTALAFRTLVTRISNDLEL
# [13] = target: T2, MAP/microtubule affinity-regulating kinase 4 (Homo sapiens); conditions: at 1 µM
# [14] = target: Maternal embryonic leucine zipper kinase (Homo sapiens) (UniProt Q14680); conditions: at 0.1 µM
# [15] = target: Maternal embryonic leucine zipper kinase (Homo sapiens) (UniProt Q14680); conditions: at 1 µM
# [16] = target: MAP kinase-interacting serine/threonine-protein kinase 1 (Homo sapiens) (UniProt Q9BUB5); conditions: at 0.1 µM
# [17] = target: MAP kinase-interacting serine/threonine-protein kinase 1 (Homo sapiens) (UniProt Q9BUB5); conditions: at 1 µM
# [18] = target: MAP kinase-interacting serine/threonine-protein kinase 2 (Homo sapiens) (UniProt Q9HBH9); conditions: at 0.1 µM
# [19] = target: MAP kinase-interacting serine/threonine-protein kinase 2 (Homo sapiens) (UniProt Q9HBH9); conditions: at 1 µM
# [20] = target: Serine/threonine-protein kinase MARK2 (Homo sapiens) (UniProt Q7KZI7); conditions: at 0.1 µM;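 also: mean percent inhibition of PAR-1Balpha kinase activity, reported from the GSK PKIS screen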
# Chain of Serine/threonine-protein kinase MARK2 (Homo sapiens) (Q7KZI7 whole entry): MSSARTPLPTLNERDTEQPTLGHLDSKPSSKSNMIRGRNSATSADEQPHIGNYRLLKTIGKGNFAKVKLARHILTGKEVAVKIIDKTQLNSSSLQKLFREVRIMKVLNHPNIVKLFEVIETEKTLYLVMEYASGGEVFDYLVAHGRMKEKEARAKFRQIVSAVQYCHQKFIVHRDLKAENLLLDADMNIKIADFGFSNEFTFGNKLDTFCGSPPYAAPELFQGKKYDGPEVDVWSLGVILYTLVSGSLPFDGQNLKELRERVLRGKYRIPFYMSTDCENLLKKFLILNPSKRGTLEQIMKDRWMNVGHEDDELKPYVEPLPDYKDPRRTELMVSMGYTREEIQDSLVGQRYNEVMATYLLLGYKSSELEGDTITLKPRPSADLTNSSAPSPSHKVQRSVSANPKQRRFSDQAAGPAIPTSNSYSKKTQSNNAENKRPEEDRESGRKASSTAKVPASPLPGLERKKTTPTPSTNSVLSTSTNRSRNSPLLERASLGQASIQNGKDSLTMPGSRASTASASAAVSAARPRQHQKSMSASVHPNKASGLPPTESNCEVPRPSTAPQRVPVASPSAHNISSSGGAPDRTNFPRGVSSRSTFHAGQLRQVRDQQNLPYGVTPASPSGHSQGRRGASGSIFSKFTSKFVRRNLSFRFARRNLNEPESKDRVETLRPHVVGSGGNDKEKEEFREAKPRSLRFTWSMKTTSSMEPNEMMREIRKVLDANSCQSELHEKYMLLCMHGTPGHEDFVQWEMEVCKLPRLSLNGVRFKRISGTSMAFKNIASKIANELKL
# Chain of Maternal embryonic leucine zipper kinase (Homo sapiens) (Q14680 whole entry, looked up): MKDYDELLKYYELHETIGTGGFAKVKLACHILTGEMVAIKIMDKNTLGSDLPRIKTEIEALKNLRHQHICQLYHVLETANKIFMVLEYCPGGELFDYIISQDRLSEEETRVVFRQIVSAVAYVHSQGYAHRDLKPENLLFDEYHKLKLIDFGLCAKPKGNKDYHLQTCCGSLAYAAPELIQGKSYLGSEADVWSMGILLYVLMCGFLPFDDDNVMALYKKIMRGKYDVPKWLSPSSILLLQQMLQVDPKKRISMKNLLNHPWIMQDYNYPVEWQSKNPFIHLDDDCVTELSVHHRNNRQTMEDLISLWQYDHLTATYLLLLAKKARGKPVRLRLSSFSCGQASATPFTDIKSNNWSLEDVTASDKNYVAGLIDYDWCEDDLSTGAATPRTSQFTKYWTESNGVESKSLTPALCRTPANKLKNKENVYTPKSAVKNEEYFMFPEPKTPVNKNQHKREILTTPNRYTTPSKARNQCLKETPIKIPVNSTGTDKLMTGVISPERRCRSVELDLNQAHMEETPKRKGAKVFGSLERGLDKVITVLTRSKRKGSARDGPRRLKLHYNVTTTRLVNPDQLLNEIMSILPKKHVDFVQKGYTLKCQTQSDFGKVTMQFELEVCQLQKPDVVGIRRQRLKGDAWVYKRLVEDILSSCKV
# Chain of MAP kinase-interacting serine/threonine-protein kinase 1 (Homo sapiens) (Q9BUB5 whole entry, looked up): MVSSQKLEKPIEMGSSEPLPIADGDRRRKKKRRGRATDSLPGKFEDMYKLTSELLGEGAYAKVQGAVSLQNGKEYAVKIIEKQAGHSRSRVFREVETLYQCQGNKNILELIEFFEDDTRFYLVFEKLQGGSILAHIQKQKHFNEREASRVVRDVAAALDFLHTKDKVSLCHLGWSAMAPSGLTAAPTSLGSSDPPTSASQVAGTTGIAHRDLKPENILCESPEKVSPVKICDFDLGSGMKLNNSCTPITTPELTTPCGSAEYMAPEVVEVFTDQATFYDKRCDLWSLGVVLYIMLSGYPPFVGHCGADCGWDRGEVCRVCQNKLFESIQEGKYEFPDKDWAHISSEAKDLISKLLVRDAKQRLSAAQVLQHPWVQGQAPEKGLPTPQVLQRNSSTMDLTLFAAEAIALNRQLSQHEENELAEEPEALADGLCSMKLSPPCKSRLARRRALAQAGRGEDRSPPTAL
# Chain of MAP/microtubule affinity-regulating kinase 3 (Homo sapiens) (P27448 whole entry, looked up): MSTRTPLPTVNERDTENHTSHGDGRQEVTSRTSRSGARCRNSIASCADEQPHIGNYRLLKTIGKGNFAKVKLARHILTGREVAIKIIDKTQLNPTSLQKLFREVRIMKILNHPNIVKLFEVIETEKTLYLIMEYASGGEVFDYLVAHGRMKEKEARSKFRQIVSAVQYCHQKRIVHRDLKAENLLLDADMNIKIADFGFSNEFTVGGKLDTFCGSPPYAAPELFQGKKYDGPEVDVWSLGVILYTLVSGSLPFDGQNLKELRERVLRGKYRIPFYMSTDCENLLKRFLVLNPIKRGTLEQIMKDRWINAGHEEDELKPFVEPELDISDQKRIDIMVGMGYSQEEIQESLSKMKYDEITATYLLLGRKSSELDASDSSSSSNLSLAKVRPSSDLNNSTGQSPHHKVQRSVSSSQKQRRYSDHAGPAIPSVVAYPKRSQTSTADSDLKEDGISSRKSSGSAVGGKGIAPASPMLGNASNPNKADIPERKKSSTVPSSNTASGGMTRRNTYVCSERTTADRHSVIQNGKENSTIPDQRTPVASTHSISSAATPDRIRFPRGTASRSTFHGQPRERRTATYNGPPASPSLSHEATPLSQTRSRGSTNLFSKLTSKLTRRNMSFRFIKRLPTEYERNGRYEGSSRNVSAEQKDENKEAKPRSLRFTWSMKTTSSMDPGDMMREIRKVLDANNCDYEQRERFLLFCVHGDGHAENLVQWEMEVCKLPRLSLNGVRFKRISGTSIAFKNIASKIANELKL
# Chain of MAP kinase-interacting serine/threonine-protein kinase 2 (Homo sapiens) (Q9HBH9 whole entry, looked up): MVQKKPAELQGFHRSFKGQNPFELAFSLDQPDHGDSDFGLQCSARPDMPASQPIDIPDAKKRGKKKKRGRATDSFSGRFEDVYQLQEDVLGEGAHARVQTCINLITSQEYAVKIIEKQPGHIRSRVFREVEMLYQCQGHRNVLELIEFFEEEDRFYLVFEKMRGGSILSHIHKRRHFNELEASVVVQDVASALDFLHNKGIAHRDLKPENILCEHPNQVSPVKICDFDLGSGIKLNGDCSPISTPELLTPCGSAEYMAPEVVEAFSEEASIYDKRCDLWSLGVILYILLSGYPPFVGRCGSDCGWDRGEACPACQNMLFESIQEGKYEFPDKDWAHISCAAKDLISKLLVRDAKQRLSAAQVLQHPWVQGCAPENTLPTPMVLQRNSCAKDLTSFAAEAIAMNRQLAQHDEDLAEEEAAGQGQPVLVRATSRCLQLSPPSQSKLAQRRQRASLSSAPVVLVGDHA
# Chain of Serine/threonine-protein kinase MARK1 (Homo sapiens) (Q9P0L2 whole entry, looked up): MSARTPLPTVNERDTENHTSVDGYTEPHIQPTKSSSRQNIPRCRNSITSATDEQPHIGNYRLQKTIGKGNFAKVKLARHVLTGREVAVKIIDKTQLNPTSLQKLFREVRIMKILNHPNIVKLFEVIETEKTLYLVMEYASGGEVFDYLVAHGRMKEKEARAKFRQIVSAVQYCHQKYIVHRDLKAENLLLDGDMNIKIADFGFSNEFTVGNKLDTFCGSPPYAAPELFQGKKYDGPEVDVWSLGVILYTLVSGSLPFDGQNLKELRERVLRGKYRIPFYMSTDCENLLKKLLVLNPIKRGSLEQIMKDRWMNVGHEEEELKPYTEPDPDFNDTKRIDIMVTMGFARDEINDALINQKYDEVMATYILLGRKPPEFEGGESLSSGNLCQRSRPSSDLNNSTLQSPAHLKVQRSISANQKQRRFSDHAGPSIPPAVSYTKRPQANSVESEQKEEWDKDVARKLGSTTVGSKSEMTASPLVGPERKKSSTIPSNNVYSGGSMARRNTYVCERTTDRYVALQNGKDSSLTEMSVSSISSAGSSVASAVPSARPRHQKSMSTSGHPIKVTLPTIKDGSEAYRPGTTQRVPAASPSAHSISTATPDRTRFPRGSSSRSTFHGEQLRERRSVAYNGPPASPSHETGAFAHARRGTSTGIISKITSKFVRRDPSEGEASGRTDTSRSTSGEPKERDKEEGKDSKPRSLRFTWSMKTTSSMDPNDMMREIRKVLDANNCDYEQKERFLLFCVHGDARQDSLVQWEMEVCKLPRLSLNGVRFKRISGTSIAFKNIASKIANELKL
# Chain of MAP kinase-activated protein kinase 2 (Homo sapiens) (P49137 whole entry, looked up): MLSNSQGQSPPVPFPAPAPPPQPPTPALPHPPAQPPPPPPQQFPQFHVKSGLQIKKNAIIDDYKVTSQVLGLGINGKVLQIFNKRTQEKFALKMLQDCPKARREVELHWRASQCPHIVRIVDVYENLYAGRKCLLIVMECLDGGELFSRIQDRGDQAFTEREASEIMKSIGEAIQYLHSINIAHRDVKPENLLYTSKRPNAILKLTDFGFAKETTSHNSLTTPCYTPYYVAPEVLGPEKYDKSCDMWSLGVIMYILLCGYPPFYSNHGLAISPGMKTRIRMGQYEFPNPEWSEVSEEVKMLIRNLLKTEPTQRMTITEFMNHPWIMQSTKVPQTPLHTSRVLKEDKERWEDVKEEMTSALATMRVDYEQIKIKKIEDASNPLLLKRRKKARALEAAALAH
# Chain of MAP kinase-activated protein kinase 3 (Homo sapiens) (Q16644 whole entry, looked up): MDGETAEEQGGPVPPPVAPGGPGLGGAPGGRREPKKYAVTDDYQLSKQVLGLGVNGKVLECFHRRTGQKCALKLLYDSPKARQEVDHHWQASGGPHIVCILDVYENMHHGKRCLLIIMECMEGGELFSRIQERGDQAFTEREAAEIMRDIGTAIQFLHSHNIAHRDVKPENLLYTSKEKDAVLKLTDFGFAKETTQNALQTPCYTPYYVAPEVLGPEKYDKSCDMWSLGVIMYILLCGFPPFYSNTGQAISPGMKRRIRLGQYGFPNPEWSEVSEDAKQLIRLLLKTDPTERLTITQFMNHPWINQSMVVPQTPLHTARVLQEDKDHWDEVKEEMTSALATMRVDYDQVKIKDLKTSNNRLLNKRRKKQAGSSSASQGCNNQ
SMILES,inhibition [1] [%],inhibition [2] [%],inhibition [3] [%],inhibition [4] [%],inhibition [5] [%],inhibition [6] [%],inhibition [7] [%],inhibition [8] [%],inhibition [9] [%],inhibition [10] [%],inhibition [11] [%],inhibition [12] [%],inhibition [13] [%],inhibition [14] [%],inhibition [15] [%],inhibition [16] [%],inhibition [17] [%],inhibition [18] [%],inhibition [19] [%],inhibition [20] [%]
COC(=O)c1cncc(/C=C/c2c(C)cc(O)cc2C)c1,5.55,1.84,1.18,1.83,2.28,2.97,3.34,2.55,2.79,2.68,2.01,0.01,0.82,2.47,5.13,4.41,25.6,3.34,16.1,0.36
ON=C1CCc2cc(-c3nc(C4CCNCC4)[nH]c3-c3ccncc3)ccc21,1.92,2.56,-0.17,-0.64,-0.71,8.04,26.9,0.47,1.75,0.82,3.01,0.47,1.99,-0.02,1.75,0.86,3.6,0.66,0.78,-1.2
N#Cc1cccc(Nc2nccc(-c3cnn4ncccc34)n2)c1,3.93,2.04,0.56,2.34,1.6,2.17,5,6.5,15.2,2.34,13.1,1.74,9.89,12.5,55.9,6.09,22.5,5.65,33,1.3
CN(C)C(=O)O[C@H]1CN[C@H](C#Cc2cc3ncnc(Nc4ccc(OCc5cccc(F)c5)c(Cl)c4)c3s2)C1,2.24,-0.33,2.04,1.5,0.84,2.84,2.58,2.51,2.11,2.14,3.81,1.04,1.72,1.5,4.17,2.31,6.43,1.15,6.67,0.94
COc1cccc(-n2ncc3c(N/N=C/c4ccc(C)cc4)ncnc32)c1,-4.37,0.26,2.82,-0.94,0.98,-0.57,-0.87,3.16,6.21,2.69,6.9,2.42,5.11,5.47,12.6,4.37,9.69,3.79,11.2,2.05
OCc1ccc(-c2nc(-c3ccccn3)c(-c3ccc4c(c3)OCO4)[nH]2)cc1,6.09,2.19,2.76,1.95,1.87,3.91,6.87,4.66,4.32,4.6,4.42,1.75,2.19,6.02,4.4,2.65,2.54,0.41,0.09,1.8
CN(c1ccc(NC(=O)Nc2ccc(OC(F)(F)F)cc2)cc1)c1ccnc(Nc2cccc(S(N)(=O)=O)c2)n1,2.02,-2.05,0.7,0.67,-0.37,2.5,7.62,0.28,2.36,1.62,-0.68,0.65,1.56,0.77,-2.07,29.2,73.3,20.5,67.3,-1.1
Nc1nccc(C#Cc2cncnc2Nc2ccc(OCc3cccc(F)c3)c(Cl)c2)n1,5.3,1.36,0.82,1.66,1.43,2.38,4.95,5.72,10.4,4.09,11.2,3.04,7.4,2.92,5.11,3.59,14,2.98,8.39,1.67
COc1cc2ncn(-c3cc(OCc4ccccc4S(C)(=O)=O)c(C#N)s3)c2cc1OC,6.48,1.77,0.47,1.6,1.54,3.38,4.59,36.9,80,49.6,88.3,34.9,76.6,1.64,8.3,11.7,47.7,41.8,76.8,25.9
N#Cc1c(NC(=O)c2ccccc2F)sc2c1CCCC2,-2.35,-1.75,0.7,-1.29,-0.76,-0.73,-1.26,1.09,2.84,-2.32,3.09,1.13,3.48,-3.26,-2.77,-0.78,-0.18,-0.06,2.26,-0.36
NS(=O)(=O)c1ccc(-c2cc3ccncc3cc2OCc2ccccc2)cc1,1.02,0.91,3.41,1.47,1.1,5.12,6.72,0.77,3.63,-0.26,0.1,0.25,1.99,1.24,3.87,4.45,17.7,4.29,26.4,-2.14
FC(F)(F)c1ccc(-c2nn3ncccc3c2-c2ccnc(Nc3ccc4c(c3)OCCO4)n2)cc1,1.79,5.13,2.77,3.11,3.56,10.3,30.6,4.61,6.64,5.66,11.2,4.98,6.4,-0.41,-0.13,6.66,10.9,6.24,9.7,6.43
O=C1Nc2ccccc2/C1=C/Nc1ccc2[nH]c(=O)[nH]c2c1,2.63,0.75,-0.33,2.44,2.97,6.76,8.08,6.25,32.5,2.47,27.5,4.86,27.1,5.79,41.4,5.46,14,2.62,10.9,3.32
